Data from PubChem BioAssay.
Entries with a potency or affinity are not part of this list. Inconclusive results are not listed. The source made the active and inactive calls.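 How the source made its calls: active means signal-lowering compounds whose fitted half-maximal concentration is at or below twice the top tested dose in every run; inconclusive means runs disagree, flat 30 to 70% inhibition, or poor curve fit; inactive means the rest.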

Assay: CMV-driven luciferase expression suppression in HEK293 – cell-based, luminescence, dry powder, counter-screen for Pax8 inhibitor project, dose response (AID 743020);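 further: HEK293 cells stably expressing the CMV luciferase reporter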
Details: HEK293 CMV-luciferase reporter, SteadyGlo luminescence, 24 h; series mostly up to 35 µM
In the case of `CC(C)CC#Cc1ccc2c(c1)O[C@H](CN(C)Cc1ccc(C(=O)O)cc1)[C@@H](C)CN([C@H](C)CO)S2(=O)=O`, the outcome is reported as “inactive”. In the case of `O=S(=O)(c1ccccc1F)N1CC[C@@H]2[C@H]1c1cc(-c3cccc(F)c3)ccc1N[C@@H]2CO`, the outcome is reported as “inactive”. With `O=C1/C(=C/c2ccccc2F)SC(=S)N1CC(=O)N1CCCCC1c1cccnc1` (centres undefined) the outcome was “inactive”. With `C[C@H](CO)N1C[C@H](C)[C@@H](CN(C)Cc2ccc(Cl)c(Cl)c2)Oc2ccc(NS(=O)(=O)c3ccccc3)cc2CC1=O` the outcome was “inactive”. With `O=C(Nc1ccc(F)cc1)N1CCCCN2[C@@H](CO)[C@@H](c3ccc(C#Cc4ccccc4)cc3)[C@@H]2C1` the outcome was “inactive”. With `C[C@@H]1CN([C@H](C)CO)C(=O)c2cc(NC(=O)Nc3ccccc3)ccc2O[C@@H](C)CCCCO[C@@H]1CN(C)Cc1ccc(C(F)(F)F)cc1` the outcome was “inactive”. For `Cc1ccc(-c2csc(NC3OC(=O)c4ccccc43)n2)cc1` (centres undefined), the outcome was “inactive”. In the case of `COc1cc(/C=C2\SC(=S)N(CCC(=O)N3CCCCC3)C2=O)cc(OC)c1OC`, the outcome is reported as “inactive”. With `Cc1ccccc1S(=O)(=O)N1CC[C@@H]2[C@H](CO)Nc3ccc(-c4cccc(F)c4)cc3[C@@H]21` the outcome was “inactive”. With `CN(C)CCN(C(=O)/C=C/c1cccs1)c1nc2c(F)cc(F)cc2s1` the outcome was “inactive”. With `Cc1noc(C)c1S(=O)(=O)Nc1ccc2c(c1)C(=O)N([C@H](C)CO)C[C@H](C)[C@@H](CN(C)C(=O)Nc1ccc(C(F)(F)F)cc1)OCCCC[C@H](C)O2` the outcome was “inactive”. For `Cc1ccc(S(=O)(=O)Nc2ccc3c(c2)C(=O)N([C@@H](C)CO)C[C@@H](C)[C@H](CN(C)Cc2ccc(C(F)(F)F)cc2)OCCCC[C@H](C)O3)cc1`, the outcome was “inactive”. With `COc1ccccc1C#Cc1ccc2c(c1)O[C@H](CN(C)Cc1cccnc1)[C@H](C)CN([C@@H](C)CO)S2(=O)=O` the outcome was “inactive”. With `Cc1cc(C)c2sc(NNC(=O)c3ccc(S(=O)(=O)N4CCc5ccccc5C4)cc3)nc2c1` the outcome was “inactive”.
